Reference: the supplement of paper PMC8728848
Only a selection was taken, and the strongest signals are over-represented in it overall.

Columns and labels:
Experiment in all cases: glycan array binding signal (z-score within array); higher = stronger binding
Settings in all cases: glycan notation: IUPAC condensed, linker removed
[1] = target: Fuc(a1-2)Gal(b1-3)GlcNAc(b1-2)Man(a1-3)[Fuc(a1-2)Gal(b1-3)GlcNAc(b1-2)Man(a1-6)]Man(b1-4)GlcNAc(b1-4)GlcNAc
In short: (§1)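 From the Consortium for Functional Glycomics database, 3228 arrays were curated, keeping only those whose protein sequence was available. Binding is given as a within-array Z-score averaged across arrays sharing a protein sequence and across linkers. Negative Z-scores can be read as non-binding.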

[2] = target: Fuc(a1-2)Gal(b1-3)GlcNAc(b1-3)GalNAc
In short: as §1

[3] = target: Fuc(a1-2)Gal(b1-4)GlcNAc(b1-2)[Fuc(a1-2)Gal(b1-4)GlcNAc(b1-4)]Man(a1-3)[Fuc(a1-2)Gal(b1-4)GlcNAc(b1-2)Man(a1-6)]Man(b1-4)GlcNAc(b1-4)GlcNAc
In short: as §1

[4] = target: Fuc(a1-2)Gal(b1-4)GlcNAc(b1-3)Gal(b1-4)GlcNAc(b1-3)Gal(b1-4)GlcNAc
In short: as §1

[5] = target: Fuc(a1-2)[Gal(a1-3)]Gal(b1-4)GlcNAc(b1-3)[Fuc(a1-2)[Gal(a1-3)]Gal(b1-4)GlcNAc(b1-6)]GalNAc
In short: as §1

[6] = target: Fuc(a1-2)[Gal(a1-3)]Gal(b1-4)[Fuc(a1-3)]GlcNAc
In short: as §1

[7] = target: Fuc(a1-2)[GalNAc(a1-3)]Gal(b1-4)GlcNAc(b1-2)Man(a1-3)[Fuc(a1-2)[GalNAc(a1-3)]Gal(b1-4)GlcNAc(b1-2)Man(a1-6)]Man(b1-4)GlcNAc(b1-4)GlcNAc
In short: as §1

[8] = target: Fuc(a1-3)[Gal(b1-4)]Glc6S
In short: as §1

[9] = target: Fuc(a1-3)[Gal(b1-4)]GlcNAc(b1-3)GalNAc
In short: as §1

Fuc(a1-4)GlcNAc = target: Fuc(a1-4)GlcNAc
In short: as §1

Gal(a1-3)Gal(b1-3)GlcNAc = target: Gal(a1-3)Gal(b1-3)GlcNAc
In short: as §1

[10] = target: Gal(a1-3)Gal(b1-4)[Fuc(a1-3)]GlcNAc
In short: as §1

[11] = target: Gal(b1-3)GalNAc(a1-3)[Fuc(a1-2)]Gal(b1-4)GlcNAc
In short: as §1

[12] = target: Gal(b1-3)GlcNAc(b1-2)Man(a1-3)[GlcNAc(b1-4)][Gal(b1-3)GlcNAc(b1-2)Man(a1-6)]Man(b1-4)GlcNAc(b1-4)GlcNAc
In short: as §1

[13] = target: Gal(b1-3)GlcNAc(b1-2)[Gal(b1-3)GlcNAc(b1-6)]Man(a1-6)[Gal(b1-3)GlcNAc(b1-2)Man(a1-3)]Man(b1-4)GlcNAc(b1-4)GlcNAc
In short: as §1

[14] = target: Gal(b1-3)GlcNAc(b1-3)Gal(b1-3)GlcNAc
In short: as §1

[15] = target: Gal(b1-3)GlcNAc(b1-3)Gal(b1-4)GlcNAc(b1-3)Gal(b1-4)GlcNAc(b1-2)[Gal(b1-3)GlcNAc(b1-3)Gal(b1-4)GlcNAc(b1-3)Gal(b1-4)GlcNAc(b1-6)]Man(a1-6)[Gal(b1-3)GlcNAc(b1-3)Gal(b1-4)GlcNAc(b1-3)Gal(b1-4)GlcNAc(b1-2)Man(a1-3)]Man(b1-4)GlcNAc(b1-4)[Fuc(a1-6)]GlcNAc
In short: as §1

[16] = target: Gal(b1-4)GlcNAc(b1-2)Man(a1-3)[Gal(b1-4)GlcNAc(b1-2)Man(a1-6)]Man(b1-4)GlcNAc(b1-4)GlcNAc
In short: as §1

[17] = target: Gal(b1-4)GlcNAc(b1-3)Gal(b1-4)GlcNAc(b1-3)Gal(b1-4)GlcNAc(b1-2)Man(a1-3)[Gal(b1-4)GlcNAc(b1-3)Gal(b1-4)GlcNAc(b1-3)Gal(b1-4)GlcNAc(b1-2)Man(a1-6)]Man(b1-4)GlcNAc(b1-4)GlcNAc
In short: as §1

[18] = target: Gal(b1-4)GlcNAc(b1-3)Gal(b1-4)GlcNAc(b1-3)Gal(b1-4)GlcNAc(b1-3)Gal(b1-4)GlcNAc(b1-3)Gal(b1-4)GlcNAc(b1-2)[Gal(b1-4)GlcNAc(b1-3)Gal(b1-4)GlcNAc(b1-3)Gal(b1-4)GlcNAc(b1-3)Gal(b1-4)GlcNAc(b1-3)Gal(b1-4)GlcNAc(b1-6)]Man(a1-6)[Gal(b1-4)GlcNAc(b1-3)Gal(b1-4)GlcNAc(b1-3)Gal(b1-4)GlcNAc(b1-3)Gal(b1-4)GlcNAc(b1-3)Gal(b1-4)GlcNAc(b1-2)Man(a1-3)]Man(b1-4)GlcNAc(b1-4)[Fuc(a1-6)]GlcNAc
In short: as §1

Gal3S(b1-4)Glc6S = target: Gal3S(b1-4)Glc6S
In short: as §1

Gal6S(b1-4)Glc = target: Gal6S(b1-4)Glc
In short: as §1

Gal6S(b1-4)GlcNAc = target: Gal6S(b1-4)GlcNAc
In short: as §1

[19] = target: GalNAc(b1-3)Gal(a1-4)Gal(b1-4)GlcNAc
In short: as §1

GalNAc(b1-3)GalNAc = target: GalNAc(b1-3)GalNAc
In short: as §1

[20] = target: GalNAc(b1-4)GlcNAc(b1-2)Man(a1-3)[GalNAc(b1-4)GlcNAc(b1-2)Man(a1-6)]Man(b1-4)GlcNAc(b1-4)GlcNAc
In short: as §1

GalNAc3S(b1-4)GlcNAc3S = target: GalNAc3S(b1-4)GlcNAc3S
In short: as §1

GlcA(b1-6)Gal = target: GlcA(b1-6)Gal
In short: as §1

[21] = target: GlcA3S(b1-3)Gal(b1-4)GlcNAc(b1-3)Gal(b1-4)Glc
In short: as §1

[22] = target: GlcNAc(b1-2)Man(a1-3)[GlcNAc(b1-2)Man(a1-6)]Man(b1-4)GlcNAc(b1-4)[Fuc(a1-6)]GlcNAc
In short: as §1

B1: Sebin2 (Coprinopsis cinerea), A8PE78 (protein)
chain: MTTPFYAYCHNVQDDNTWRLGLVFANRSTADEWWRAISEATSSIPITKSITRVTPQYYTHDIRVWNMYNFFVDGNIKSISDKFRGRLFITLEYDRSGRGVSVFPPLHIVDHVSGNWYYIRSKTAPHLFWFYDETRNAIYASKEKRTRFKVSIRNPSPQTPKDAIMINSDDVVIHIKESLYVGVDSYLGHIIPTRAYRTFKFGELEGGAIAGIEVAENAEERCSSTFDGASLYFVGPDSSSPGEPWELV
With B1 the “glycan array binding signal (z-score)” value [1] was 0.911, the “glycan array binding signal (z-score)” value [2] was -0.146 and the “glycan array binding signal (z-score)” value [3] was 0.019. For the same binder, the “glycan array binding signal (z-score)” value [4] was -0.116, the “glycan array binding signal (z-score)” value [5] was 4.59 and the “glycan array binding signal (z-score)” value [6] was -0.033. The “glycan array binding signal (z-score)” value [7] was 0.273, the “glycan array binding signal (z-score)” value [8] was 1.49 and the “glycan array binding signal (z-score)” value [9] was 0.281. For the same binder, the “glycan array binding signal (z-score)” value (Fuc(a1-4)GlcNAc) was 4.58, the “glycan array binding signal (z-score)” value (Gal(a1-3)Gal(b1-3)GlcNAc) was 1.62 and the “glycan array binding signal (z-score)” value [10] was -0.524. The “glycan array binding signal (z-score)” value [11] was -0.521, the “glycan array binding signal (z-score)” value [12] was -0.222 and the “glycan array binding signal (z-score)” value [13] was 1.02. The “glycan array binding signal (z-score)” value [14] was -0.397, the “glycan array binding signal (z-score)” value [15] was 0.29 and the “glycan array binding signal (z-score)” value [16] was 0.112. The “glycan array binding signal (z-score)” value [17] was -0.131, the “glycan array binding signal (z-score)” value [18] was 0.421 and the “glycan array binding signal (z-score)” value (Gal3S(b1-4)Glc6S) was 0.515. The “glycan array binding signal (z-score)” value (Gal6S(b1-4)Glc) was -0.355, the “glycan array binding signal (z-score)” value (Gal6S(b1-4)GlcNAc) was -0.138 and the “glycan array binding signal (z-score)” value [19] was -0.059. For the same binder, the “glycan array binding signal (z-score)” value (GalNAc(b1-3)GalNAc) was -0.129, the “glycan array binding signal (z-score)” value [20] was -0.25 and the “glycan array binding signal (z-score)” value (GalNAc3S(b1-4)GlcNAc3S) was 0.462. The “glycan array binding signal (z-score)” value (GlcA(b1-6)Gal) was 1.12, the “glycan array binding signal (z-score)” value [21] was 1.64 and the “glycan array binding signal (z-score)” value [22] was -0.213.
